# The campaign covered roughly 340,000 compounds. About 1,000 (0.29%) were called active. Rule as the data show it: inconclusive = inhibition above about 27% without an active follow-up result; inactive = below that. A selection follows. Results with a measured potency or affinity are listed apart.
# Assay: H1N1 influenza NS1A inhibitors, functional cell based assay (AID 504329)
# Conditions: percent inhibition, at 12.5 µM, hits give high values
row,Structure (SMILES),inhibition
1,Cc1ccc(CNC(=O)CN2C(=O)CSc3ccc(S(=O)(=O)N4CCCCC4)cc32)cc1,2.97% (inactive)
2,COC(=O)c1ccc(CNC(=O)c2coc3ccccc3c2=O)cc1,-15.6% (inactive)
3,O=C(COc1ccc(Cl)cc1)NC1CCSC1=O (configuration not stated),-5.86% (inactive)
4,O=C1CC(NNc2nc3ccccc3s2)C(=O)N1c1ccccc1 (configuration not stated),2.74% (inactive)
5,O=C(COC(=O)C1CCC1)c1c[nH]c2ccccc12,-3.9% (inactive)
6,CCn1c(=O)[nH]c2cc(C(=O)N3CCN(c4ccccc4)CC3)ccc2c1=O,5.52% (inactive)
7,COc1cc2c(cc1OC)CN(c1nc(CN3CCOCC3)nc3sc4c(c13)CCCC4)CC2,4.39% (inactive)
8,O=C(NCC(c1ccco1)N1CCCCC1)c1ccc(S(=O)(=O)Nc2ccccc2)cc1 (configuration not stated),-1.8% (inactive)
9,COc1ccc(-n2ccnc(SCC(=O)NC3CCCCC3)c2=O)cc1,-5.37% (inactive)
10,CCc1cccc2sc(NC(=O)C3CC3)nc12,-5.24% (inactive)
11,Nc1c(C=C2C=CC(=O)C=C2)c(=O)nc2snc(SCc3ccccc3)n12,11.3% (inactive)
12,C=CCOc1ccc(C(=O)c2ccccc2)c(OCC(=O)NC2(C#N)CCCC2)c1,5.71% (inactive)
13,COc1ccc2nc3cccc(OC)c3nc2c1,-1.33% (inactive)
14,COc1cccc2nc3cc(C)c(C)cc3nc12,1.36% (inactive)
15,OC(CN1CCN(c2ccc(C(F)(F)F)cn2)CC1)c1ccccc1 (configuration not stated),-15% (inactive)
16,CC(C)(C)N(Cc1ccccc1)C(=O)COC(=O)c1ccc(S(=O)(=O)N2CCOCC2)cc1,-2.6% (inactive)
17,COc1ccc(C(=O)N/N=C(\c2ccccc2)c2ccccn2)cc1,6.37% (inactive)
18,COc1ccc(Nc2cc(C)c3ccccc3n2)cc1,-1.04% (inactive)
19,COc1cc(C2C3=C(CCCC3=O)Nc3[nH]n(-c4ccccc4)c(=O)c32)ccc1OC(C)=O (configuration not stated),2.7% (inactive)
20,CC1CCN(CCCNC(=O)c2cc3sccc3n2C)CC1,4.97% (inactive)
21,Cn1c(C(=O)NCCCN2CCCCC2)cc2sccc21,8.28% (inactive)
22,NCCCN1CCN(c2ccccc2)CC1,11.2% (inactive)
23,COc1ccc(N2CCN(CCC(N)=O)CC2)cc1,-4.44% (inactive)
24,CC1(C)NC(=O)N(CC(=O)OCC(=O)c2ccc(F)cc2)C1=O,-8.13% (inactive)

row,Structure (SMILES),inhibition
1,CCOc1ccccc1N1CC(C(=O)Nc2cc(S(C)(=O)=O)ccc2Cl)CC1=O (configuration not stated),-5.65% (inactive)
2,O=C(O)c1ccc(NCc2nc3ccccc3n2Cc2ccccc2)cc1,11.2% (inactive)
3,NNC(=O)c1sccc1OCc1ccc(Cl)cc1,0.97% (inactive)
4,Cc1noc(C)c1S(=O)(=O)Nc1ccccc1N1CCOCC1,0.87% (inactive)
5,O=C(CCNC(=O)c1ccc([N+](=O)[O-])cc1)Nc1nc2ccccc2[nH]1,-0.35% (inactive)
6,O=[N+]([O-])c1ccc(N=Nc2ccc(O)cc2O)cc1,-9.68% (inactive)
7,O=S(=O)(Nc1ccc(N=Nc2ccc(O)c3ccccc23)cc1)c1ccccc1,5.24% (inactive)
8,O=C1ON=C(c2ccccc2)/C1=C/c1ccc(-c2ccccc2[N+](=O)[O-])o1,-1.51% (inactive)
9,COc1ccc(-c2ccc(/C=C3\C(=O)N(c4ccccc4)N=C3c3ccccc3)o2)c([N+](=O)[O-])c1,10.3% (inactive)
10,CC(C)Cc1nnc(NC(=O)CCC(=O)NCc2ccccc2Cl)s1,-2.08% (inactive)
11,CC(=O)Nc1ccc2nc(NC(=O)COc3ccccc3Cl)sc2c1,-0.9% (inactive)
12,CN1CCN(c2ccc(NC(=O)Oc3ccccc3)cc2)CC1,17.8% (inactive)
13,COc1ccc(C(=O)Nc2ccc(N3CCN(C)CC3)cc2)cc1,1.09% (inactive)
14,CC(C)Oc1cccc(C(=O)Nc2ccc(N3CCN(C)CC3)cc2)c1,-2.02% (inactive)
15,C=CC(=O)Nc1cccc(Oc2ccnc3[nH]ccc23)c1,19.9% (inactive)
16,Cc1ccc(S(=O)(=O)N2CCN(C(=O)COC(=O)/C=C/c3ccccc3[N+](=O)[O-])CC2)c(C)c1,0.45% (inactive)
17,CC(NCC(=O)Nc1ccccc1C(=O)NC1CC1)c1cccs1 (configuration not stated),-16.2% (inactive)
18,CCOC(=O)c1c(NC(=O)c2ccccc2)sc2c1CCc1ccccc1-2,-10.9% (inactive)
19,COc1ccc2noc3c2c1C(=O)c1ccccc1-3,7.47% (inactive)
20,COc1ccc(OC)c2c1C(=O)C(Cl)=C(Cl)C2=O,24.7% (inactive)
21,COCCN1C(=O)N[C@@H](c2ccccc2)[C@H](C(=O)OC)[C@H]1C,-12.7% (inactive)
22,CC1(C)Oc2ccc3ccc(=O)oc3c2C(/C=N/O)=C1Cl,-10.3% (inactive)
23,CC1(C)Oc2ccc3ccc(=O)oc3c2/C(=C/NNC(N)=O)C1=O,-7.94% (inactive)

# — PubChem BioAssay AID504329 (Southern Research Specialized Biocontainment Screening …, 2011)
